In PubChem BioAssay:
Values joined by “and” are separate entries in the source; they are usually repeats but may differ in a detail not shown here. Equal entries are not always repeated. Active and inactive are the calls of the source. How the calls were made is not given here.

Assay: kinase inhibitors against Plasmodium liver-stage infection, cell-based, known kinase inhibitor set, luminescence, hepatoma host viability (AID 624392);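 further: infected cells incubated roughly two days before readout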
Conditions: Plasmodium liver stage in hepatoma cells, luciferase luminescence, concentration not given here; liver cell % of control: measured here: host liver cell viability; parasite % of control: stronger effect = lower value
For `COc1cc(NC(=O)c2csc(N)n2)cc(C(=O)Nc2cccc(C(F)(F)F)c2)c1`, the parasite % of control was 39.6% (inactive) and the liver cell % of control was 88.9%. In the case of `CCN1CCN(Cc2ccc(NC(=O)c3cc(NC(=O)C4=NN(c5ccccc5)C(=O)C4)cc(OC)c3)cc2C(F)(F)F)CC1`, the liver cell % of control was 100% and the parasite % of control was 110% (inactive). For `O=C(Nc1cccc(-c2csc(Nc3ccc(Cl)cc3)n2)c1)c1ccccc1`, the parasite % of control was 112% (inactive) and the liver cell % of control was 90.9%. In the case of `COc1cc(O)c2c(c1)oc(=O)c1c3cc(O)c(O)cc3oc21`, the liver cell % of control was 107% and the parasite % of control was 36.8% (inactive). In the case of `CCN1CCN(Cc2ccc(NC(=O)c3ccc(C)c(NC(=O)c4ccno4)c3)cc2C(F)(F)F)CC1`, the parasite % of control was 100% (inactive) and the liver cell % of control was 100%. With `NC1=NC(=O)C(=Cc2ccc(-c3ccc(Cl)cc3)o2)S1` the liver cell % of control was 97.6% and the parasite % of control was 73.1% (inactive). For `COc1cc(Nc2ccccn2)cc(C(=O)Nc2cccc(C(F)(F)F)c2)c1`, the liver cell % of control was 92.4% and the parasite % of control was 74.9% (inactive). With `CCN1C(=O)CC(C(C)C)N(C2CCCC2)c2nc(Nc3ccc(C(=O)NC4CCN(C)CC4)cc3OC)ncc21` (stereo not given) the liver cell % of control was 102% and the parasite % of control was 87.6% (inactive). With `CC(C)C(CO)Nc1nc(Nc2ccc(S(=O)(=O)O)c(N)c2)c2ncn(C(C)C)c2n1` (stereo not given) the liver cell % of control was 101% and the parasite % of control was 105% (inactive). In the case of `CN(c1ccc(OC(F)(F)F)cc1)c1cc(-c2cccc(C(N)=O)c2)ncn1`, the liver cell % of control was 99.1% and the parasite % of control was 107% (inactive). In the case of `CCN1CCN(Cc2ccc(NC(=O)c3cc(NC(=O)c4cc5cccc(OC)c5o4)cc(OC)c3)cc2C(F)(F)F)CC1`, the parasite % of control was 89.9% (inactive) and the liver cell % of control was 93.7%. For `OCCCNc1nccc(-c2cc(Nc3cccc(Cl)c3)ncn2)n1`, the liver cell % of control was 81.8% and the parasite % of control was 176% (inactive). In the case of `COc1cc(N2CCC(O)CC2)ccc1Nc1nnc(Cl)c(Nc2ccccc2S(C)(=O)=O)n1`, the liver cell % of control was 86.2% and the parasite % of control was 80.5% (inactive). In the case of `CCN1CCN(Cc2ccc(NC(=O)c3ccc(C)c(NC(=O)c4cccc(-c5cn[nH]c(=O)c5)c4)c3)cc2C(F)(F)F)CC1`, the liver cell % of control was 103% and the parasite % of control was 55.8% (inactive). With `CC(C)C(CO)N(Cc1cccc(F)c1)c1nc(Nc2cccc(Cl)c2)c2ncn(C(C)C)c2n1` (stereo not given) the parasite % of control was 62.1% (inactive) and the liver cell % of control was 91.9%. With `CC(C)n1cnc2c(N(C)c3cccc(Cl)c3)nc(N(CCO)CCO)nc21` the parasite % of control was 100% (inactive) and the liver cell % of control was 93.8%. In the case of `CC(C)n1cnc2c(N(C)c3ccccc3)nc(N(CCN(C)C)Cc3ccccc3)nc21`, the parasite % of control was 24.1% (inactive) and the liver cell % of control was 84.5%. In the case of `Nc1ccccc1CNc1nc(NCCO)nc2c1ncn2CCN1CCOCC1`, the liver cell % of control was 100% and the parasite % of control was 125% (inactive). With `CCN1CCN(Cc2ccc(NC(=O)c3cc(NC(=O)c4ccno4)cc(OC)c3)cc2C(F)(F)F)CC1` the liver cell % of control was 99.7% and the parasite % of control was 75.7% (inactive). In the case of `O=C(Nc1ccc(-c2csc(Nc3ccc(Cl)cc3)n2)cc1)c1cc([N+](=O)[O-])cc(C(F)(F)F)c1`, the parasite % of control was 97.2% (inactive) and the liver cell % of control was 106%. In the case of `C=CC(=O)Nc1cccc(N2C(=O)N(c3cc(OC)cc(OC)c3)Cc3cnc(NCCCCN(CC)CC)nc32)c1`, the parasite % of control was 107% (inactive) and the liver cell % of control was 102%. With `CN(C)C1=NC(=O)C(=Cc2ccc(-c3ccc(S(N)(=O)=O)cc3)o2)S1` the liver cell % of control was 99.8% and the parasite % of control was 84.6% (inactive). In the case of `CC(C)n1cnc2c(Nc3cccc(F)c3)nc(NCCO)nc21`, the parasite % of control was 135% (inactive) and the liver cell % of control was 95.1%. In the case of `COc1ccc(CNc2nc(NCc3ccc(OC)cc3)c3[nH]cnc3n2)cc1`, the liver cell % of control was 92.9% and the parasite % of control was 590% (inactive). With `C=CC(=O)Nc1ccc(Oc2nc(Nc3ccc(N4CCN(C)CC4)cc3OC)ncc2Cl)cc1` the liver cell % of control was 97.7% and the parasite % of control was 126% (inactive). In the case of `Cc1c[nH]c(C=C2C(=O)Nc3ccccc32)c1CCC(=O)O`, the parasite % of control was 58.7% (inactive) and 47.8% (inactive) and 49.4% (inactive) and the liver cell % of control was 85.5% and 92.1% and 99.1%. For `Cc1ccc(C(=O)Nc2cccc(C(F)(F)F)c2)cc1NC(=O)c1nccn1C`, the liver cell % of control was 99.8% and the parasite % of control was 33.1% (inactive). In the case of `NS(=O)(=O)c1ccc(-c2ccc(C=C3NC(=S)NC3=O)o2)cc1`, the parasite % of control was 100% (inactive) and the liver cell % of control was 98.7%. With `O=C(Nc1cccc(-c2csc(Nc3ccccc3)n2)c1)c1ccccc1` the liver cell % of control was 102% and the parasite % of control was 31.8% (inactive). For `Cc1cc(C(=O)Nc2cc(Nc3ccc4c(C=Cc5ccccn5)n[nH]c4c3)ccc2F)n(C)n1`, the parasite % of control was 17.4% (inactive) and 18.3% (inactive) and 40.1% (inactive) and the liver cell % of control was 75.4% and 84.5% and 95.8%. In the case of `Cc1ccc(C(=O)Nc2cccc(C(F)(F)F)c2)cc1NC(=O)c1nccnc1N`, the parasite % of control was 83.1% (inactive) and the liver cell % of control was 95%. For `C=CC(=O)Nc1cccc(N(C)c2ccnc(Nc3ccc(N4CCN(C)CC4)cc3)n2)c1`, the parasite % of control was 6.04% (inactive) and the liver cell % of control was 95.1%. With `CCN1CCN(Cc2ccc(NC(=O)c3cc(NC(=O)N4CCNC4=O)cc(OC)c3)cc2C(F)(F)F)CC1` the parasite % of control was 12.4% (active) and the liver cell % of control was 96.3%. With `O=C(Nc1ccc(-c2csc(Nc3ccccc3)n2)cc1)c1cc([N+](=O)[O-])cc(C(F)(F)F)c1` the parasite % of control was 102% (inactive) and the liver cell % of control was 102%. For `CC(C)n1cnc2c(NCc3ccccc3)nc(NCc3ccccc3)nc21`, the parasite % of control was 83.2% (inactive) and the liver cell % of control was 91.8%. In the case of `CN(C)CC=CC(=O)Nc1cccc(-c2c[nH]c3ncnc(Oc4ccc(NC(=O)CC(=O)Nc5ccc(F)cc5)cc4F)c23)c1`, the liver cell % of control was 96.3% and the parasite % of control was 155% (inactive). In the case of `CCN1CCN(Cc2ccc(NC(=O)c3cc(NC(=O)c4cc(C)on4)cc(OC)c3)cc2C(F)(F)F)CC1`, the parasite % of control was 92.3% (inactive) and the liver cell % of control was 99.3%. With `CC(C)n1cnc2c(NCc3ccc(S(N)(=O)=O)cc3)nc(NCc3ccc(S(N)(=O)=O)cc3)nc21` the parasite % of control was 108% (inactive) and the liver cell % of control was 102%. In the case of `COc1cc(C(=O)NC2CCN(C)CC2)ccc1Nc1ncc2c(n1)N(C1CCCCC1)CCC(=O)N2C`, the liver cell % of control was 81.9% and the parasite % of control was 520% (inactive). In the case of `O=C1NN(c2ccccc2)C(=O)C1=Cc1ccc(-c2ccc(Cl)cc2)o1`, the parasite % of control was 92.2% (inactive) and the liver cell % of control was 98.7%.
